Compound activity (PubChem)
PAFAH1B3 FP inh: inhibitors of human PAFAH1B3 | Q15102 | recombinant PAFAH1B3, FP-rhodamine probe, fluorescence polarization | inhibition, % at 3.39 µM | 0.28% of 340,000 active | AID 492972;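 active means inhibition above the screen-wide average of all tested compounds plus 3 SD, cut at about 25% in these data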
Target sequence (Q15102 whole entry, looked up): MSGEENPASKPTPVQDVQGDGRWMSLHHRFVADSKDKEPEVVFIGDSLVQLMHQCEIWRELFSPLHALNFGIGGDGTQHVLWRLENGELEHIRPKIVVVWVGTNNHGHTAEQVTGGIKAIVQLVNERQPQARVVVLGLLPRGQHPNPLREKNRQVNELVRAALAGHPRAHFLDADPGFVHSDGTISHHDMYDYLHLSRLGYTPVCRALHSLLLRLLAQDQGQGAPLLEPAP
pPAFAH inh: inhibitors of human plasma PAF acetylhydrolase (pPAFAH). Q13093. recombinant pPAFAH, FP-rhodamine probe fluorescence polarization. inhibition, % at 3.39 µM. 1.5% of 330,000 active. AID 463082;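 active means inhibition above the mean inhibition across the screen plus 3 SD, cut at about 25% in these data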;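 further: inhibitors block binding of the rhodamine activity-based probe so polarization drops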
Fam108B inh: Fam108B inhibition, counter-screen for RBBP9 inhibitors. recombinant Fam108B, FP-Rh probe fluorescence polarization. inhibition, % at 9.51 µM. 0.33% of 300,000 active. AID 1947;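 active means inhibition above the screen mean inhibition plus 3 SD, computed separately per campaign, cut at about 18% in these data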;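 further: inhibitors lower polarization as less probe binds the enzyme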
PME-1 primary: blocks human protein phosphatase methylesterase 1; recombinant PME-1, FP-Rh probe fluorescence polarization; inhibition, % at 5.9 µM; 0.53% of 320,000 active;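 active means inhibition above the campaign mean of all compounds plus 3 SD, cut at about 26% in these data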;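 further: competitive labeling of PME-1 active site by serine hydrolase directed probe; inhibitors block probe labeling so polarization falls and inhibition rises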
PAFAH1B2 inh: PAFAH1B2 (human) inhibition | recombinant PAFAH1B2, FP-rhodamine activity probe, fluorescence polarization | P68402 | AID 492953 | 1.2% of 340,000 active | inhibition, % at 3.39 µM;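 active means inhibition above the mean of all tested compounds plus 3 SD, cut at about 24% in these data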
Target sequence (P68402 whole entry, looked up): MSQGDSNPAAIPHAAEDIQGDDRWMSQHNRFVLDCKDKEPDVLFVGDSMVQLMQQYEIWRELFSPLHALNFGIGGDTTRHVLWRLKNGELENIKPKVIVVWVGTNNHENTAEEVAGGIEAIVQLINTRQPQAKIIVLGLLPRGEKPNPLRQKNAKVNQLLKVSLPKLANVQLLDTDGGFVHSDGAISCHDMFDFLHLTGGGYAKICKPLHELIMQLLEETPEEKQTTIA
PAFAH2 FP inh: inhibitors of human PAFAH2 | inhibition, % at 3.39 µM | 0.99% of 340,000 active | recombinant PAFAH2, FP-rhodamine activity probe, fluorescence polarization | Q99487 | AID 492956;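 active means inhibition above the mean over all tested compounds plus 3 SD, cut at about 30% in these data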;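 further: inhibitors block probe labeling of enzyme so polarization drops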
Fam108b inh conf: Fam108b (mouse) hydrolase inhibition, confirmation assay. AID 1978. shares compounds with Fam108B inh. recombinant Fam108b, FP-Rh probe fluorescence polarization. inhibition, % at 9.51 µM. 44% of 930 active;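 active means inhibition above a limit from the primary screen, the mean over all compounds plus 3 SD, cut at about 19% in these data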;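 further: inhibitors free the probe so polarization falls as inhibition rises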
Fam108b ABPP HTS: mouse ABHD17B inhibition; shares compounds with Fam108B inh; recombinant Fam108b, gel-based ABPP, fluorophosphonate probe; inhibition, % at 20 µM; 44% of 260 active; in the data active means inhibition above about 40%
Hits are given with their value; – = inactive; · = not tested or not shown. Hits are enriched below; roughly 2.9% of the tested compounds scored in any of these assays.

SMILES | PAFAH1B3 FP inh | pPAFAH inh | Fam108B inh | PME-1 primary | PAFAH1B2 inh | PAFAH2 FP inh | Fam108b inh conf | others
COc1ccc(C(=O)NC(=S)N2CCN(C)CC2)cc1Br | – | – | 47 | – | – | – | –
O=C(Nc1nc2ccccc2[nH]1)C1CC1 | – | – | – | – | – | – | ·
C#CCn1cc(/C=N/Nc2nc3ccccc3[nH]2)c2ccccc21 | – | 29 | 30 | – | – | – | 21
O=C(NC1(C(F)(F)F)OCCO1)c1ccc(F)cc1 | – | – | – | – | – | – | ·
COc1cccc(CNC(=O)COC(=O)c2cccc(S(=O)(=O)N3CCN(C(C)=O)CC3)c2)c1 | – | – | · | – | – | – | ·
O=C(O)c1cccc(-c2ccc(/C=c3/sc4nc5ccccc5n4c3=O)o2)c1 | 26 | 26 | 25 | – | – | – | –
CCOc1ccccc1CN1CCN(C2CCSCC2)CC1CCO (stereo not given) | – | – | – | – | – | – | ·
CC1(C)CC(=O)C2=C(C1)NC1=C(C(=O)c3ccccc31)C2c1cc([N+](=O)[O-])ccc1O (stereo not given) | – | – | 21 | – | – | – | –
CCOC(=O)c1sc(NC(=O)c2cccc(S(=O)(=O)N3c4ccccc4CC3C)c2)cc1C (stereo not given) | – | – | 43 | 33 | – | – | 21
CCOC(=O)c1sc(N2C(=O)C(O)=C(C(=O)c3ccco3)C2c2cccc(Cl)c2)nc1C (stereo not given) | – | – | – | – | – | – | ·
O=C(CCNS(=O)(=O)c1ccc2c(c1)CCC(=O)N2)Nc1ccc(F)c(F)c1 | – | – | – | – | – | – | ·
Cc1cccc(C(C)C)c1NC(=O)CSc1nncn1C | – | – | – | – | – | – | ·
Oc1ccccc1C1Nc2cccc3cccc(c23)N1 | – | – | 60 | 46 | – | – | 31 | Fam108b ABPP HTS=85
C[C@H]1COC(=O)[C@@H](Cc2ccc(F)cc2)C/C=C\C[C@@H](CC(=O)NCCO)C(=O)N1 | – | – | · | · | – | – | ·
COc1ccc(/C=C/C(=O)OCC(=O)Nc2ccc(OC)c(S(=O)(=O)N3CCCCC3)c2)cc1 | – | – | – | – | – | – | ·
C/C(=N\Nc1ccc(S(=O)(=O)Nc2ccc(Cl)cc2)cc1[N+](=O)[O-])c1ccc(N2CCOCC2)cc1 | – | – | 35 | – | – | – | –
CCc1ccc(CNc2ccc(O)cc2)cc1 | – | – | 37 | 38 | – | – | –
Cn1ccc(C(=O)OCC(=O)c2ccccc2)n1 | – | – | – | – | – | – | ·
NNC(=O)CSc1c(-c2cccs2)[nH]c2ccccc12 | – | – | – | – | – | – | ·
CSC[C@@H]1NC(=S)N(c2ccc(C)cc2)C1=O | 49 | – | 31 | 60 | 27 | – | 50 | Fam108b ABPP HTS=40
COc1ccc(/C=N/Nc2nc(C)cc(-c3ccccc3)n2)c(OC)c1 | – | – | – | – | – | – | ·
O=[N+]([O-])c1ccc(NN=Cc2c[nH]c3ccccc23)c(S(=O)(=O)Nc2ccc(Cl)cc2)c1 | · | · | · | · | · | · | · | Fam108b ABPP HTS=90
Cc1nnc2c(NC3CCCCC3)nc3ccccc3n12 | – | – | – | – | – | – | ·
Cc1ccc(OCc2nnc(NC(=O)c3ccco3)s2)c(C)c1 | – | – | – | – | – | – | ·
O=C(NN1C(=O)/C(=C/c2ccc(O)c([N+](=O)[O-])c2)SC1=S)c1ccccc1Cl | – | – | 25 | – | – | – | 20
SMILES | PAFAH1B3 FP inh | pPAFAH inh | Fam108B inh | PME-1 primary | PAFAH1B2 inh | PAFAH2 FP inh | Fam108b inh conf | others
CN(c1ccccc1)S(=O)(=O)c1ccc(NC(=O)c2nc(S(C)(=O)=O)ncc2Cl)cc1 | – | – | 32 | 47 | – | – | 24
O=C(Nc1ccc2[nH]c(=S)sc2c1)Nc1ccccc1F | – | – | 26 | 78 | – | – | 49 | Fam108b ABPP HTS=90
O=c1/c(=C\c2cc([N+](=O)[O-])cc([N+](=O)[O-])c2O)sc2nc3ccccc3n12 | – | 26 | 52 | – | – | – | 39
CCOc1ccccc1NC(=O)C(Sc1nnc2ccccn12)c1ccccc1 (stereo not given) | – | – | – | – | – | – | ·
CC(C)c1ccc(C2C3=C(CC(C)(C)CC3=O)NC3=C2C(=O)c2ccccc23)cc1 (stereo not given) | – | – | 23 | – | – | – | –
COc1ccc(C2CC(=O)c3sc(N)nc3C2)cc1 (stereo not given) | – | – | – | – | – | – | ·
Cn1nc(-c2ccc(Cl)cc2)nc2c(=O)n(C)c(=O)nc1-2 | · | – | 71 | 37 | · | · | 73
CCCCC(=O)Nc1ncc(S(=O)(=O)c2ccc([N+](=O)[O-])cc2)s1 | – | – | – | – | – | – | ·
Oc1cccc(NC(=S)N=Nc2c(O)[nH]c3ccc(Br)cc23)c1 | – | 28 | 24 | 33 | – | – | –
CN=c1scc(-c2cccs2)n1/N=C/c1ccccc1O | – | – | – | – | – | – | ·
Cc1cccn2c(=O)c(C(=O)NC3CC(C)CC(C)(C)C3)c(O)nc12 (stereo not given) | – | – | – | – | – | – | ·
O=c1c(=Cc2cc([N+](=O)[O-])cc([N+](=O)[O-])c2O)sc2nc3ccccc3n12 | · | · | · | · | · | · | · | Fam108b ABPP HTS=–
O=[N+]([O-])c1ccccc1/C=C/C=N/Nc1ccc(S(=O)(=O)Nc2ccc(Cl)cc2)cc1[N+](=O)[O-] | – | – | 60 | 40 | – | – | –
Clc1ccc(C2Nc3cccc4cccc(c34)N2)cc1Cl | – | – | 24 | – | – | – | 21
O=C1c2ccccc2C2=Nc3ccccc3SC(c3cccc(F)c3)C12 (stereo not given) | – | – | 22 | – | – | – | –
O=C(COC(=O)c1ccc([N+](=O)[O-])cc1)NC1CCCC1 | – | – | – | – | – | – | ·
Brc1cccc(C2Nc3cccc4cccc(c34)N2)c1 | – | – | 22 | – | – | – | –
Cc1nc(C(=O)Nc2ccccc2)sc1C1(C)CC(c2cccnc2)=NO1 (stereo not given) | – | – | – | – | – | – | ·
Brc1ccc(C2Nc3cccc4cccc(c34)N2)o1 | – | – | 26 | – | – | – | –
CCN(C[C@H]1N[C@@](Cc2ccccc2)(C(=O)OC)[C@H]2C(=O)N(Cc3ccccc3)C(=O)[C@@H]12)C(=O)COc1ccccc1 | – | – | · | · | – | – | ·
CC1(C)COC2(OC1)C(=O)N(CN1CCOCC1)c1ccccc12 | – | – | – | – | – | – | ·
CN1c2ccccc2C(C)(C)C12C=Nc1c(ccc3ccccc13)O2 (stereo not given) | – | – | 31 | – | – | – | –
COc1ccc([N+](=O)[O-])cc1NC(=O)C1C2C=CC(C2)C1C(=O)O (stereo not given) | – | – | 19 | – | – | – | –
